Sampled rows, rich in hits. Any-hit rate of the full collection: about 4.4%.
tim10-1 inh = growth inhibitors of tim10-1 mutant yeast. inhibition, % at 20 µM. S. cerevisiae tim10-1 ts strain growth, BacTiter-Glo, 24 h. 2.2% of 330,000 active;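 active = inhibition of at least 40%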;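 also: mutant grown at 25 °C; 0% = DMSO wells with yeast and 100% = wells holding no yeast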
TIM10 inh = inhibits growth of TIM10 yeast strain; 1.4% of 330,000 active; inhibition, % at 10 µM; S. cerevisiae TIM10 strain growth, BacTiter-Glo luminescence, 24 h; AID 463195;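 active = inhibition of 40% or more at the single tested concentration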;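 also: wild-type TIM10 isogenic control strain grown at permissive 25 °C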
PfHsp90 set2 = reduces growth (ATP signal) of yeast expressing P. falciparum Hsp90; AID 504621; inhibition, % at 9.4 µM; 0.32% of 310,000 active; S. cerevisiae expressing PfHsp90, BacTiter-Glo ATP, 48 h; yeast lacking PDR1 and PDR3 efflux regulators;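 active = every replicate shows inhibition above about 80%, whatever the replicate mean, limit read from the data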;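 also: 0% = DMSO neutral controls and 100% = 20 µM radicicol positive controls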
SKKanGAS inh = blocks kanamycin growth of S. pyogenes SKKanGAS strain; BacTiter-Glo, 6 h; inhibition, % at 7.5 µM; 1.3% of 300,000 active; AID 1662;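 active = mean replicate score, as percent of positive control median, at least 50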;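 also: strain carries kanamycin resistance gene driven by streptokinase promoter and grows in 40 µg/ml kanamycin; loss of luminescence reflects streptokinase promoter inhibition or plain growth inhibition; 0% = median of DMSO wells and 100% = positive control at its reference dose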
tim23-1 inh = growth inhibitors of tim23-1 mutant yeast | S. cerevisiae tim23-1 growth, BacTiter-Glo luminescence, 24 h | inhibition, % at 20 µM | 1.3% of 330,000 active | AID 463212;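 active = growth inhibition of the mutant yeast at or above 50%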;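 also: temperature-sensitive mutant grown at 25 °C; plate controls were DMSO-treated mutant yeast for no effect and medium wells lacking yeast for full effect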
* marks the source's active call; other numbers are inactive results; . = no result shown; + = active, no number.

SMILES	tim10-1 inh	TIM10 inh	PfHsp90 set2	SKKanGAS inh	tim23-1 inh
O=C1CCCN1CCC1CCN(C2CC(=O)N(c3ccc(Cl)cc3)C2=O)CC1 (centres undefined)	36	32	102*	-6	39
Cc1cc(=O)[nH]c(SCC(=O)NC2CCCCCC2)n1	-8	-20	-1	.	-5
Cc1cc(NC(=O)c2ccc3c(c2)OCCO3)ccc1NC(=O)c1cc2ccccc2o1	-30	21	19	53*	24
Cc1ccc(C)c(Oc2ncnc(N)c2[N+](=O)[O-])c1	18	22	-8	-16	29
Cc1cc(C)c2nc(-c3ccncc3)cc(C(=O)N3CCN(Cc4ccccc4Cl)CC3)c2c1	21	8	-3	74*	39
Cc1ccccc1C(=O)NNC(=S)NC(=O)c1ccc(Cl)cc1Cl	15	23	-95	28	0
c1cn2c(NC3CCCCC3)c(-c3ccc(SC4CCCCC4)cc3)nc2cn1	6	-1	-14	89*	-3
COc1ccc(C(=O)NCc2c(C)nn(Cc3ccccc3)c2C)cc1S(=O)(=O)N1CCOCC1	-5	13	-4	.	10
CCOc1ccccc1C(=O)NC(C(=O)OCC(=O)Nc1nnc(-c2ccccc2)o1)C(C)C (centres undefined)	24	28	-7	60*	24
CSc1ccccc1OCc1cc(C(=O)N2CCN(C)C(c3ccccc3)C2)no1 (centres undefined)	35	6	135*	3	48
Cc1cnc(C(=O)Nc2nnc(SCc3c(Cl)cccc3Cl)s2)cn1	34	25	-54	102*	32
Cc1cc(S(=O)(=O)Nc2ccc(C(=O)NCc3cccnc3)cc2)ccc1F	-12	-1	.	18	5
Cn1nc(Cc2cccc3ccccc23)c(C#N)c1N	-3	-4	-14	-2	8
O=C1Nc2ccc(Br)cc2/C1=C/C(=O)c1ccccc1	.	.	106*	.	.
CC(C)(C)c1ccc2c(c1)OC(C(=O)N/N=C\c1ccncc1)CO2 (centres undefined)	-64	-79	2	-20	7
Cc1ccc(C(=O)OC(C)C(=O)N(C)C2CCCCC2)cc1S(=O)(=O)N1CCCCC1 (centres undefined)	9	11	-8	.	13
COc1ccc(-c2n[nH]c(C)c2-c2ccc(Cl)cc2)c(O)c1	30	-1	-17	68*	36
COc1cccc(Nc2nc(Nc3ccc(Cl)c(C(=O)O)c3)nc(C)c2[N+](=O)[O-])c1	14	7	-14	.	27
O=S1(=O)N[C@@H](CC2CCCCC2)COc2cc(Br)ccc21	13	-2	43	.	39
Cc1cc(NC(=O)c2cccs2)n(-c2nc3ccccc3[nH]2)n1	24	21	15	-12	-26
Cc1cc(Cn2nc(C(=O)NCc3cccc(C(F)(F)F)c3)cc2-c2ccccc2)on1	24	-8	-5	.	-4
CCCC[n+]1ccn(C2=C([O-])c3ccccc3C(=O)/C2=N\S(=O)(=O)c2ccccc2)c1	6	-5	0	59*	15
CC(C)=CCc1c(O)c(CC=C(C)C)c2c(c1O)C(=O)CC(c1ccc(O)cc1)O2 (centres undefined)	32	7	.	102*	33
CC1CN(S(=O)(=O)c2ccc(C(=O)Nc3nnc(-c4ccc5c(c4)CCCC5)o3)cc2)CC(C)O1 (centres undefined)	25	7	-48	93*	13
Cc1ccn2c(Nc3ccccc3)c(-c3ccccn3)nc2c1	-16	19	3	76*	-21
SMILES	tim10-1 inh	TIM10 inh	PfHsp90 set2	SKKanGAS inh	tim23-1 inh
CCOC(=O)C1=C(C)n2c(s/c(=C/c3cccc([N+](=O)[O-])c3)c2=O)=NC1c1ccc(O)c(OC)c1 (centres undefined)	39	29	-5	67*	43
CC(=O)Cn1c(N2CCC(Cc3ccccc3)CC2)nc2c1c(=O)[nH]c(=O)n2C	8	9	-7	6	3
COc1ccc(/C=C2\Sc3ccc(C(=O)N4CCCC4)cc3N(C)C2=O)cc1OC	20	-2	-50	100*	16
COc1ccc(NC(=O)c2ccc(C)cc2)c[n+]1[O-]	.	.	11	-1	.
O=C1COc2ccccc2N1Cc1ccc(Cl)cc1	-13	-5	-14	7	10
Cc1[nH]c2ccccc2c1/C=N/NC(=O)CCC(=O)NCc1ccccc1	9	6	18	-1	18
CC(/C=C/c1ccc(N(C)C)cc1)=N/N=C1/NC(=O)CC(C(=O)Nc2ccc(Cl)cc2)S1 (centres undefined)	33	24	-10	95*	18
COc1ccc(OC)c(NC(=O)Nc2ccc(O)c3ccccc23)c1	-2	1	108*	37	-31
O=S1(=O)CC(O)C(N=Nc2c(O)n(Cc3ccccc3)c3ccccc23)C1 (centres undefined)	13	2	-3	-4	12
CCOc1ccccc1NC1=C(OC)C(=O)C(Nc2ccccc2OCC)=C(OC)C1=O	.	.	-16	.	.
COc1ccccc1OC(=O)Cc1cccc2ccccc12	-2	14	-19	16	18
CC(C)(O)c1[nH]c2cc(F)ccc2c1C(C)(C)O	.	.	9	90*	.
Cc1cccc(NC(=S)NCC23C=CC(O2)C2C(=O)N(c4ccc(Cl)cc4)C(=O)C23)c1 (centres undefined)	31	31	107*	6	26
COc1ccc(COCC(O)CN2CCN(S(=O)(=O)c3ccc(C(C)C)cc3)CC2)cc1 (centres undefined)	18	25	-6	.	35
CCOc1ccc(/C=N/n2c(COc3ccccc3)n[nH]c2=S)cc1OC	21	-2	-2	4	-1
O=C(O)c1ccc(N/N=C/c2ccc(OC(=O)c3ccccc3Cl)cc2)cc1	-14	3	4	63*	3
Nc1ccc2nc(-c3ccc(Cl)cc3)[nH]c2c1	-2	17	11	84*	14
COc1ccc(NC(=O)C2CC(=O)N/C(=N/N=C/c3ccccc3)S2)cc1 (centres undefined)	1	10	5	-2	10
O=C(CSc1nnc(CNC(=O)c2cccs2)o1)Nc1ccc(F)cc1F	-12	-2	10	-8	5
S=C(NN=C1CCCCCC1)Nc1ccc(Cl)cc1	32	33	11	13	25
CCC(C)n1c(NC(=O)c2ccccc2)c(C#N)c2nc3ccccc3nc21 (centres undefined)	13	8	-2	69*	31
COc1c(CC=C(C)C)cc(C2CC(=O)c3c(O)cc(O)cc3O2)cc1CC=C(C)C (centres undefined)	19	15	-16	101*	24
COc1ccc(C#Cc2ccc3c(c2)c(=O)c2ccccc2n3C)cc1	24	16	-22	91*	11
COc1cc2cnc(-c3ccccc3)c(C(=O)c3ccc(F)cc3)c2cc1OC	8	0	85*	.	47
COc1ccc(OC)c(C(=O)COC(=O)c2cc(C)oc2C)c1	23	26	-6	-7	16

Screens (PubChem)
